Assay results taken from the supplement of paper PMC11732987, “Enantioselective OTUD7B fragment discovery through chemoproteomics screening and high-throughput optimisation” (Communications Chemistry, 2025).
Values without a mark were called inactive.

Legend:
Experiment in all cases: log2 ratio of Biotin-Ahx-Ub-VS probe labelling (fragment/DMSO); higher = less target engagement (more negative = stronger competition), active = hit call of the paper (q ≤ 0.05, log2 ratio ≤ -1)
Settings in all cases: compound concentration: 200 uM; treatment time: 3 h
USP19 = target: T1, USP19 (UniProt O94966)
T1 sequence (whole entry): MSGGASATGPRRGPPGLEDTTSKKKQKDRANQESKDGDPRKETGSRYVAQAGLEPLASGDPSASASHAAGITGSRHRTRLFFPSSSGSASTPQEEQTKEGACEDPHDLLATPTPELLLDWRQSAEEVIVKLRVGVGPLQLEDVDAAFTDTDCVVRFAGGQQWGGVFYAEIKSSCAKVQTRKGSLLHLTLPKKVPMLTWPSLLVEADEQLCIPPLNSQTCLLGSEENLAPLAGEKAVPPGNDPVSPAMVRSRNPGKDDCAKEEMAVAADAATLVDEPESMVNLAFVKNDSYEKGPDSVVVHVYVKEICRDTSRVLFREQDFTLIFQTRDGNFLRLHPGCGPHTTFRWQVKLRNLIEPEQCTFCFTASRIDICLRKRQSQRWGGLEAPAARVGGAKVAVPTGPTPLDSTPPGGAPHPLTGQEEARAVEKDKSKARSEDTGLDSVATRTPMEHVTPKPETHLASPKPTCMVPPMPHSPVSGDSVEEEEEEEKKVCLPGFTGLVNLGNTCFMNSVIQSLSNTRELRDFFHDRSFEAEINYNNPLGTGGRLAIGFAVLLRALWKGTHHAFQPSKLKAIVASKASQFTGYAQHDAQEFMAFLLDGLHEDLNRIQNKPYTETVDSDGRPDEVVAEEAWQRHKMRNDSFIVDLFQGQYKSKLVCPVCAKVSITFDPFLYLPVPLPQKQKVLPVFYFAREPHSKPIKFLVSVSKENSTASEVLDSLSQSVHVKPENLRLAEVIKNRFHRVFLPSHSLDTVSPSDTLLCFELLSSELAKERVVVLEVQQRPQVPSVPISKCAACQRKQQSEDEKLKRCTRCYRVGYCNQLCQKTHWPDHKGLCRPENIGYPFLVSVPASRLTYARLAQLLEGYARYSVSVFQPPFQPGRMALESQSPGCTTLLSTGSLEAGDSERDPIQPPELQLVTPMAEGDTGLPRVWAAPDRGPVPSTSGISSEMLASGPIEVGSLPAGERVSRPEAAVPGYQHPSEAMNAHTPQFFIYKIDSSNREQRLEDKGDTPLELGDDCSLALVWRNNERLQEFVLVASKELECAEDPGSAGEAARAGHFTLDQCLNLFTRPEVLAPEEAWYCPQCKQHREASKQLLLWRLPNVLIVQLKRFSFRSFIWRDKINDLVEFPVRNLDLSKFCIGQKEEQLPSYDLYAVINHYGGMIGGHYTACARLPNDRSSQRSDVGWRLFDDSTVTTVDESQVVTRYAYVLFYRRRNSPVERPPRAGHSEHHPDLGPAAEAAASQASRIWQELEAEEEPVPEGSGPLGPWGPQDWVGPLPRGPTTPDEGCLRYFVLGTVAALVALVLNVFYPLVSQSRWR
Outline: (§1)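 HEK293T lysate (495 µg per sample, in Tris/CHAPS/IGEPAL buffer with protease inhibitors) was treated in triplicate with fragment at 200 µM or with DMSO for 3 h. It was then treated with Biotin-Ahx-Ub-VS (0.5 µM final) for 1 h. Labelled DUBs were NeutrAvidin-enriched, digested with LysC and trypsin, and run by diaPASEF LC-MS/MS. Spectronaut label-free quantities were global-median-normalised. Values are average log2 ratios fragment/DMSO by unpaired t-test, using proteins with ≥2 unique peptides.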

USP24 = USP24 (UniProt Q9UPU5)
USP24, sequence (Q9UPU5 whole entry): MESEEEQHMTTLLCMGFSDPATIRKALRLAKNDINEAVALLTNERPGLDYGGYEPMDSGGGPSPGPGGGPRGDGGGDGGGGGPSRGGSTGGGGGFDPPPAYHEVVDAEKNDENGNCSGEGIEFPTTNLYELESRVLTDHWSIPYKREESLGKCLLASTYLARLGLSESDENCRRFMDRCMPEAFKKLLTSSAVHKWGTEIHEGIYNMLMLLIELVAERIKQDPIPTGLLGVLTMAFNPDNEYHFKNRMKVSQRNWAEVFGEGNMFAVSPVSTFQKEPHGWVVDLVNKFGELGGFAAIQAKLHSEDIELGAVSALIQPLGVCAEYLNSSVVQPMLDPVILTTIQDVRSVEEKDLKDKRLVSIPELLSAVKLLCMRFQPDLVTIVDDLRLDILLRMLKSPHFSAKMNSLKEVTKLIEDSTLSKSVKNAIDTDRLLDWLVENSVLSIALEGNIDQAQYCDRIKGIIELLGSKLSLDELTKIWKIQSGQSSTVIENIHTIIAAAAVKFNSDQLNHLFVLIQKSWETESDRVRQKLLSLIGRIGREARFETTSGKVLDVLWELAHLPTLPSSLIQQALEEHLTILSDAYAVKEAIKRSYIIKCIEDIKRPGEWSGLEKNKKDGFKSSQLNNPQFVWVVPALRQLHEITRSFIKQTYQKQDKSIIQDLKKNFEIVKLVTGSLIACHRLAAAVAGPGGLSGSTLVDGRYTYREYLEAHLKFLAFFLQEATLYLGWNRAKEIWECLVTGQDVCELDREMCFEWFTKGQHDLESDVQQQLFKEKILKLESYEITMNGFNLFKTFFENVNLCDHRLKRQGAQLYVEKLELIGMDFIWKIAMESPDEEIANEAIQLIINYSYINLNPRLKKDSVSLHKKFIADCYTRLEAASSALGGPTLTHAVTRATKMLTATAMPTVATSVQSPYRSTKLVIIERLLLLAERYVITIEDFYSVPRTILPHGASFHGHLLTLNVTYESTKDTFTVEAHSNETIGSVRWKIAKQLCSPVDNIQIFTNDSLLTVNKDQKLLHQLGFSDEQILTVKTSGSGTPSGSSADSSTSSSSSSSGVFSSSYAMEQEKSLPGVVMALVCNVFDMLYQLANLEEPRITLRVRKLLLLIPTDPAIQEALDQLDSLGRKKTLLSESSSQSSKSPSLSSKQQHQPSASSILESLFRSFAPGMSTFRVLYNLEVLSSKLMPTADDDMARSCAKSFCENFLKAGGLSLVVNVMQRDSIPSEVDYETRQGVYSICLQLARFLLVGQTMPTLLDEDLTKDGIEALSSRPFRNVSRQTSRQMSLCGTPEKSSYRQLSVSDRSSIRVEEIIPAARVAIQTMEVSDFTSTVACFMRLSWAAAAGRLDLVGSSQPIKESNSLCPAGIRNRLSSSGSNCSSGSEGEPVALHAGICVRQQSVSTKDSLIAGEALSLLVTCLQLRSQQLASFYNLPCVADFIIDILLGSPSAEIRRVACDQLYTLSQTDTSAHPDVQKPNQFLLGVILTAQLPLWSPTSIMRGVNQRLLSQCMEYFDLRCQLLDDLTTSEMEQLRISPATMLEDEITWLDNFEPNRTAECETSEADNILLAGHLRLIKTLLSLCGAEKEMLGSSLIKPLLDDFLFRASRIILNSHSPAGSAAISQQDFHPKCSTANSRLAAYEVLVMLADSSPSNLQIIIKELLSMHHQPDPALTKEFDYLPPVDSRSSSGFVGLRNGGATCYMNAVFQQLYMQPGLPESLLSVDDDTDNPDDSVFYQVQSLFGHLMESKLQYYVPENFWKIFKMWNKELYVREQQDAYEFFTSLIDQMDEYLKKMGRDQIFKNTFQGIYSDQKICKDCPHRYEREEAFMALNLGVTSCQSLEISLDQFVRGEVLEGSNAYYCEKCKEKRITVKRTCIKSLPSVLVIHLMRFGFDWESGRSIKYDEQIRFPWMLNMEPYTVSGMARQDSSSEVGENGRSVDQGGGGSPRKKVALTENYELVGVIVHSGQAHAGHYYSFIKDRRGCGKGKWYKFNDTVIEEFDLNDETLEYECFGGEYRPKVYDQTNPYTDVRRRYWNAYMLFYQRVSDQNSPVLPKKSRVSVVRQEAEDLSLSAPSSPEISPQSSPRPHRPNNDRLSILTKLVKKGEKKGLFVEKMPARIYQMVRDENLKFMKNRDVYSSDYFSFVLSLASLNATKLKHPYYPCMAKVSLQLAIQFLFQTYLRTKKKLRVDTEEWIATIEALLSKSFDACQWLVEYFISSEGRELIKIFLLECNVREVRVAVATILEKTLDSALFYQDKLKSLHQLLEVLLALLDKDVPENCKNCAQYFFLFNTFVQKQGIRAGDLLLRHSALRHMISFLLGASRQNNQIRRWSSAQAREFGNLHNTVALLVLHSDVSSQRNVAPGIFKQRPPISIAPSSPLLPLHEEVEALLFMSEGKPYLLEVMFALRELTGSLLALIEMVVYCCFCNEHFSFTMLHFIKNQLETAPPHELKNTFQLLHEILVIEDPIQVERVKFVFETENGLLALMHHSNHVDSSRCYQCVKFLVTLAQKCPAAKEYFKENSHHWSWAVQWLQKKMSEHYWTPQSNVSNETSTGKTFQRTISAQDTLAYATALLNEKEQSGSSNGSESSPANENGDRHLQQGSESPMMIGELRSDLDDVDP
Outline: as §1

USP25 = target: T2, USP25 (UniProt Q9UHP3)
T2 sequence (whole entry): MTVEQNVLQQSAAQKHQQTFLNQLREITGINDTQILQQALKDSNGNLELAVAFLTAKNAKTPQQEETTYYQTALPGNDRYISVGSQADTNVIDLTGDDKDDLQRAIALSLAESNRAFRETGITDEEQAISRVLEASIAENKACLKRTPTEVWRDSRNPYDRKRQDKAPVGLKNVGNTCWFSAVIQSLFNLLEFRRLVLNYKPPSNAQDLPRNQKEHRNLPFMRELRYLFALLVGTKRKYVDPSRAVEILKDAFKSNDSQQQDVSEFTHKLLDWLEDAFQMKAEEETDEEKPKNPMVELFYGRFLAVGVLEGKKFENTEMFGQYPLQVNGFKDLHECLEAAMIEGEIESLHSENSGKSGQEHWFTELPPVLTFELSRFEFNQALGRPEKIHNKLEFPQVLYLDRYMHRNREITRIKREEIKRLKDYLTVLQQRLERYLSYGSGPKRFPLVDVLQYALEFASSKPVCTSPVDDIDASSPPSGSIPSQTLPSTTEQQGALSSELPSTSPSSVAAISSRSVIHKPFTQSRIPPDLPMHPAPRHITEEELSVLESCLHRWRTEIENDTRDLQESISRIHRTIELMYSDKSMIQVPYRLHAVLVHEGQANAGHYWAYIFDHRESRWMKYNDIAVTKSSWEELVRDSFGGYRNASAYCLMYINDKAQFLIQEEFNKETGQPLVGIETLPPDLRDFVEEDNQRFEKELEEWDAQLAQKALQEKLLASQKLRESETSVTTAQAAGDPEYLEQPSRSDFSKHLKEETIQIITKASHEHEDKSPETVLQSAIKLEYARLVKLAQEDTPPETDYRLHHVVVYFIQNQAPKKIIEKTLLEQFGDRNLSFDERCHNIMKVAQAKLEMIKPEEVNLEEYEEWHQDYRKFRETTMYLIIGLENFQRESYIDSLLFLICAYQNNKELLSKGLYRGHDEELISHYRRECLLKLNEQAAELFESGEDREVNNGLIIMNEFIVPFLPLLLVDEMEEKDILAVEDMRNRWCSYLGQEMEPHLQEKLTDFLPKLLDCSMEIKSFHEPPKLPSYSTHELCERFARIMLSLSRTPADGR
Outline: as §1

USP28 = target: T3, USP28 (UniProt Q96RU2)
T3 sequence (whole entry): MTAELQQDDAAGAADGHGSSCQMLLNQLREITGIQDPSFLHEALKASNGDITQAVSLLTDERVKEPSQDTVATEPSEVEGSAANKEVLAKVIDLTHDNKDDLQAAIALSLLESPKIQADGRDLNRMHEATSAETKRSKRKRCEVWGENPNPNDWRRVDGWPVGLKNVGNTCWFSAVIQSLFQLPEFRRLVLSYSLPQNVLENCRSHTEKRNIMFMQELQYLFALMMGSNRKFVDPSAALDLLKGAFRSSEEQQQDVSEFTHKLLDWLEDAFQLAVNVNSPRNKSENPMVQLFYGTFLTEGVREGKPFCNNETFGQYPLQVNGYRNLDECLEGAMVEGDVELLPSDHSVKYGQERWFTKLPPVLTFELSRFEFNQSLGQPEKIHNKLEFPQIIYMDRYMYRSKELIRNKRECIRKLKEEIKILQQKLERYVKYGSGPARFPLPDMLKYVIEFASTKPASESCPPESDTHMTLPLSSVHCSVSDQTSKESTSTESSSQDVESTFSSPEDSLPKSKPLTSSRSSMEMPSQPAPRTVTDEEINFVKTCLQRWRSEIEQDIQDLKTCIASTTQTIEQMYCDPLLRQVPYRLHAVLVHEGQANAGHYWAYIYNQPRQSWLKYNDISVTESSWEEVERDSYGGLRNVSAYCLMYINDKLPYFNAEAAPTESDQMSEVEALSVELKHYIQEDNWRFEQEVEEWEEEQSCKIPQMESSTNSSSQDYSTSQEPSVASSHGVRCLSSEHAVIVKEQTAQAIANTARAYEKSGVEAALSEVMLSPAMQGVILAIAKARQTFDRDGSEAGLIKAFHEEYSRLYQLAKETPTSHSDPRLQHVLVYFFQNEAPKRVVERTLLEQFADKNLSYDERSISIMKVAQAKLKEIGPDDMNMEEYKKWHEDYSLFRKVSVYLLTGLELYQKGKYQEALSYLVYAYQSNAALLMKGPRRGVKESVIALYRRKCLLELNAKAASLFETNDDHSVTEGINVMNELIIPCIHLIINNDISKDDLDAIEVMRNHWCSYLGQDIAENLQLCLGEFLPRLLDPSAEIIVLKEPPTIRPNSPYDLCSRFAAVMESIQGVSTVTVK
Outline: as §1

For `Cc1cccc(NC(=O)CCl)c1C`, the “log2 ratio of Biotin-Ahx-Ub-VS probe labelling” value (shortened to “log2 ratio”) (USP19) was -0.393, the “log2 ratio” value (USP24) was -0.573 and the “log2 ratio” value (USP25) was -1.06 (active). For the same molecule, the “log2 ratio” value (USP28) was -1.32 (active).
